MsrA inh: inhibitors of bovine MsrA; purified bovine MsrA, absorbance read-out; inhibition, % at 15.5 µM; 0.75% of 360,000 active;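 further: 0% = vehicle wells with enzyme and 100% = reference inhibitor wells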
SMARCA2 activ: activators of SMARCA2 function | MG213 cells, MMTV-luciferase reporter, dexamethasone, overnight | activation, % at 9.1 µM | 1% of 370,000 active | AID 652017; in the data active means activation above about 7.8%;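 further: 0% = vehicle wells and 100% = reference activator wells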
ABCB6 inh 2: human ABCB6 transporter inhibition; Q9NP58; K562-ABCB6 porphyrin accumulation, flow cytometry, 1 h; stronger effect = lower value; fluorescence ratio to DMSO, % at 10 µM; 0.19% of 360,000 active; AID 602162;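 active means fluorescence ratio to DMSO below 75%, the collection mean minus 3 SD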;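 further: signal is porphyrin accumulated inside mitochondria; 100% equals median channel fluorescence of DMSO control wells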
Target sequence (Q9NP58 whole entry, looked up): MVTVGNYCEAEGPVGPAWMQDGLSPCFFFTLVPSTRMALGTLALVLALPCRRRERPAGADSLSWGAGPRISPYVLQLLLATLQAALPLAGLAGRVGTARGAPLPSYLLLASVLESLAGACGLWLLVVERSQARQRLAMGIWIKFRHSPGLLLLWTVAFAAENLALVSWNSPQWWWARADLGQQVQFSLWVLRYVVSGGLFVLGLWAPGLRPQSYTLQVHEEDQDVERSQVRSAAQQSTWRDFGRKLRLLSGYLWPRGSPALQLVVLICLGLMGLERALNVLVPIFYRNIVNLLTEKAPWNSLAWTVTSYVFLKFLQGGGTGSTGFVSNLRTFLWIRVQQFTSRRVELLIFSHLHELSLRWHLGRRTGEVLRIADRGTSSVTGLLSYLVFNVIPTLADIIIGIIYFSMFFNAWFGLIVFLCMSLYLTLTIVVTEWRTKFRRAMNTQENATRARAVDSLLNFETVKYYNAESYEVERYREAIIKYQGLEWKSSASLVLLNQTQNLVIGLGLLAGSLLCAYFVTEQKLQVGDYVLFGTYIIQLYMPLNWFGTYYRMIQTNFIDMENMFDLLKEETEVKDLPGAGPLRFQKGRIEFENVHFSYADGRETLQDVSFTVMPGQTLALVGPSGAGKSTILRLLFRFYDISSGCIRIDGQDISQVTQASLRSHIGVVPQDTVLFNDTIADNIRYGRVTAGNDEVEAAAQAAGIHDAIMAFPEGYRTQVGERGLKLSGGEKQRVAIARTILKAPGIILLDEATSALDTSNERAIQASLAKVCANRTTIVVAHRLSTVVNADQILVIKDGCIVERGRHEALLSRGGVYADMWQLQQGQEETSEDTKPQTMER
MsrA act: activators of bovine methionine sulfoxide reductase A; purified bovine MsrA, absorbance read-out; activation, % at 10.6 µM; 0.3% of 360,000 active; AID 602163; in the data active means activation above about 7.5%;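 further: 0% = vehicle and 100% = reference activator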
MsrA inh confirm: confirmation of bovine MsrA inhibitors; shares compounds with MsrA inh; inhibition, % at 15.5 µM; AID 651822; purified bovine MsrA, absorbance read-out; 41% of 2,300 active;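 further: coupled to thioredoxin reductase with NADPH and selenocystamine and DMSO as substrate; 0% = vehicle only and 100% = full effect of reference inhibitor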
Active calls of the source: *. Most compounds without a hit are left out; they make up all but 2.1% or so of the library. Unless noted, no stated cut-off is given here; in the data, active means inhibition above about 4.5%; inactive means the rest.

How did O=c1oc2ccccc2c(N2CCCC2)c1[N+](=O)[O-] do in these assays?
MsrA inh: 3.3; SMARCA2 activ: -2.3; ABCB6 inh 2: 98.0; MsrA act: -1.0

How did O=C(N/N=C/c1sc(=O)n(-c2ccccc2)c1Cl)c1ccncc1 do in these assays?
MsrA inh: 7.5*; SMARCA2 activ: 1.9; ABCB6 inh 2: 89.0; MsrA act: -1.4; MsrA inh confirm: 4.8*

How did CCN(Cc1ccccc1)C(=O)C1C2C=CC3(CN(Cc4ccccc4)C(=O)C13)O2 (centres undefined) do in these assays?
SMARCA2 activ: 7.7

Results for CC1(C)CC(N2CCOCC2)=CC(=[N+]2CCOCC2)C1 ?
MsrA inh: 10.4*; SMARCA2 activ: 2.0; ABCB6 inh 2: 87.0; MsrA act: -8.9; MsrA inh confirm: 5.5*

What do the screens show for `COc1ccccc1/C=C/C=N/NC(=O)Cc1cccn1C`?
MsrA inh: 5.8*; SMARCA2 activ: -0.5; ABCB6 inh 2: 102.0; MsrA act: -2.4; MsrA inh confirm: 4.9*

How did CCOc1cc(/C=N/Nc2nnc(C)n2N)ccc1O do in these assays?
MsrA inh: 3.5; SMARCA2 activ: -8.3; ABCB6 inh 2: 100.0; MsrA act: 4.5

What do the screens show for `CCc1cc2c(=O)c(-c3nc4ccccc4n3C)c(C)oc2c(CN2CCN(CCO)CC2)c1O`?
MsrA inh: 5.2*; SMARCA2 activ: -3.2; ABCB6 inh 2: 98.0; MsrA act: -8.1; MsrA inh confirm: 2.6

What do the screens show for `COC(=O)[C@]12C[C@H](CC(=O)NCC34CC5CC(CC(C5)C3)C4)C(=O)N(CCc3ccc(OC)c(OC)c3)C1=C[C@H](C(C)(C)C)O[C@@H]2C`?
SMARCA2 activ: -3.5

Results for Cn1nc(CC(=O)N2CCN(c3ccccc3)CC2)c2ccccc2c1=O ?
MsrA inh: 0.5; SMARCA2 activ: 2.9; ABCB6 inh 2: 84.0; MsrA act: 7.4

Results for O=[N+]([O-])c1ccc2c(c1)CCCO[C@]21O[C@H](CCO)C[C@H](O)[C@H]1O ?
MsrA inh: -0.7; SMARCA2 activ: -4.6

What do the screens show for `CCCN(CCC)C1=CC(=[N+]2CCCC2)CC(C)(C)C1`?
MsrA inh: 5.1*; SMARCA2 activ: -3.9; ABCB6 inh 2: 99.0; MsrA act: -8.6; MsrA inh confirm: 4.3

Results for COc1ccc(OC)c(S(=O)(=O)N2CCC(C(=O)NCC3COCCO3)CC2)c1 (centres undefined) ?
SMARCA2 activ: -2.6

Results for CC(/C=C/c1ccc2c(c1)OCO2)=N/NC(=O)c1cccnc1 ?
MsrA inh: 7.2*; SMARCA2 activ: -2.2; ABCB6 inh 2: 91.0; MsrA act: -3.9; MsrA inh confirm: 5.5*

Results for COc1ccc(C(=O)N/C(=C\c2cn(C)c3ccccc23)C(=O)NCCN2CCOCC2)cc1OC ?
MsrA inh: 4.8*; SMARCA2 activ: -3.6; ABCB6 inh 2: 116.0; MsrA act: -11.7; MsrA inh confirm: 4.3

How did O=C(NCCN1CCOCC1)c1ccc(=O)oc1 do in these assays?
MsrA inh: 5.4*; SMARCA2 activ: 0.0; ABCB6 inh 2: 102.0; MsrA act: -5.8; MsrA inh confirm: 4.2

Results for COc1cc(-n2c(C)nc3cc(C(=O)N4CCCC4)ccc32)cc(OC)c1OC ?
SMARCA2 activ: 2.1

How did C=CCN1C(=O)[C@@H](CC(=O)NCc2ccccc2)[C@]2(C(=O)OCC)CCCCC/C=C/12 do in these assays?
SMARCA2 activ: -1.9

What do the screens show for `CN(C)c1ccc(/C=N/NC(N)=S)cc1[N+](=O)[O-]`?
MsrA inh: 10.1*; SMARCA2 activ: -4.8; ABCB6 inh 2: 104.0; MsrA act: -4.7; MsrA inh confirm: 7.1*

What do the screens show for `C[C@@H]1[C@H](O)[C@@H](C)/C=C/C=C/C=C/C=C/C=C/C=C/C=C/[C@H](OC2O[C@H](C)[C@@H](O)[C@H](N)[C@@H]2O)C[C@@H]2O[C@](O)(C[C@@H](O)C[C@@H](O)[C@H](O)CC[C@@H](O)C[C@@H](O)CC(=O)O[C@H]1C)C[C@H](O)[C@H]2C(=O)O` (some centres undefined)?
SMARCA2 activ: -1.8

How did O=C(O)c1cccc(S(=O)(=O)NCC(=O)N2CCN(c3ccccn3)CC2)c1 do in these assays?
SMARCA2 activ: 3.7

What do the screens show for `COC(=O)CCC(=O)Nc1ccc(NC(=O)CCC(=O)OC)cc1`?
MsrA inh: -0.2; SMARCA2 activ: 0.5; ABCB6 inh 2: 99.0; MsrA act: -2.9

What do the screens show for `COc1cccc2cc(-c3cc(=O)oc4ccc(O)cc34)oc12`?
MsrA inh: 16.9*; SMARCA2 activ: -0.6; ABCB6 inh 2: 95.0; MsrA act: -0.3; MsrA inh confirm: 13.3*

How did COc1ccc(C2C(C(=O)Nc3ccc(Cl)cc3)CCC(=O)N2c2ccc(OC)cc2)cc1 (centres undefined) do in these assays?
SMARCA2 activ: -1.1
